These results are taken from PubChem BioAssay.

By inhibition is commonly meant the change of the read-out against control, counted positive when it falls.

Activity calls are given as the source filed them.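 Rule for the calls, unless noted: active = inhibition above 20% together with a positive visual image hit; inconclusive = visual image hit but inhibition not above 20%; inactive = no visual image hit.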

Assay [1] can be described thus: inhibitors of TNFa-induced NFkB p65 translocation, primary screen, imaging, HUVEC, MLSMR starter and 10KST1 sets (AID 438).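 For inhibition: signal is the nuclear over cytoplasmic p65 intensity ratio per well.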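 Note: compound added about 3h40 before a 20 min TNFalpha stimulation.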 The conditions noted are these: HUVEC TNFa-induced p65 nuclear translocation; cell count: measured here: nuclei count (cytotoxicity indicator), at 2.08 µM; inhibition: at 2 µM, stronger effect = higher value, 0% TNFa-plus-vehicle, 100% no-TNFa wells.
The nature of assay [2]: inhibitors of mutant huntingtin aggregation, primary screen, imaging, exon1htt(103Q)mCFP cells, high-content imaging (AID 483;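 active = visual image review flags a hit and inhibition of aggregation exceeds 20%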;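 note: compound exposure lasted 3 days before fixation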;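 for nuclei count: percent of the per-plate median nuclei count of sample wells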). The conditions noted are these: exon1htt(103Q)mCFP cell line, aggregate imaging, at 2 µM; inhibition of aggregation: stronger effect = higher value; nuclei count: measured here: cell count, toxicity.
The nature of assay [3]: inhibitors of E-selectin induction by TNFa, primary screen, imaging, HUVEC, immunofluorescence, MLSMR starter and 10KST1 sets (AID 487;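 active = visually confirmed hit in the image check and inhibition above 20%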;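 for inhibition: signal is fraction of cell area covered by stained E-selectin grains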;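 for nuclei count: 100% = median nuclei count of all wells on the same plate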). The conditions noted are these: HUVEC TNFalpha-induced E-selectin immunofluorescence imaging, at 2 µM; inhibition: stronger effect = higher value; nuclei count: measured here: cell number, toxicity.
The target in assay [4] is Voltage-gated potassium channel subunit beta-2 (Rattus norvegicus) (UniProt P62483). Nature of the assay: KvBeta enzyme negative modulators, primary screen, biochemical, NADPH fluorescence (AID 622;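 active = fluorescence slope higher than the sample average by over 3 SD, cut at about -0.22 in these data, passing the limit was not always enough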;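 note: slope of raw intensity against log time taken from 70 to 1610 s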). The conditions noted are these: recombinant KvBeta, 4-cyanobenzaldehyde reduction, at 10 µM, stronger effect = higher value.
Assay [5] has the same target. Nature of the assay: KvBeta positive modulators, primary screen, biochemical, NADPH fluorescence (AID 623;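 active = NADPH fluorescence slope more negative than the mean of all samples by about 3 SD, 99.7% confidence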;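 note: fluorescence intensity change per second fitted from 20 to 320 s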). The conditions noted are these: Recombinant KvBeta, NADPH fluorescence decrease slope, 10 min; at 10 µM; stronger effect = lower value.
For assay [6], the target named is Alpha-2C adrenergic receptor (Homo sapiens) (UniProt P18825). Nature of the assay: modulators of alpha2C/GIRK thallium flux, primary screen, cell-based, HEK293 alpha2C/GIRK1/2 (AID 624;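 active = fluorescence slope after compound addition differing from the mean of all screened samples at 99.7% confidence, in either direction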;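 note: slope of fluorescence ratio to pre-addition baseline per second over 15 to 24 s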). The conditions noted are these: thallium flux BTC fluorescence, at 10 µM, actives lie on both sides.
Assay [7] can be described thus: inhibitors of Sendai virus-induced IRF3 signaling, primary screen, TLR/RLR signaling modifier project, cell-based, Sendai virus stimulus, luciferase, 10K MLSCN set (AID 602276;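 active = inhibition at or above 50% at 10 µM; inactive = inhibition below 50%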;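 note: firefly luciferase from ISG56 promoter only with Renilla not read in this screen; 0% = Sendai virus plus DMSO and 100% = medium plus DMSO without virus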). The conditions noted are these: HEK293 RL24 IRF3 luciferase reporter, at 10 µM, stronger effect = higher value.
The nature of assay [8]: inhibitors of poly I:C-induced TLR3 signaling, primary screen, cell-based, poly I:C stimulus, luciferase, 10K MLSCN set (AID 602277;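 active = inhibition of the reporter signal at or above 50%; inactive = inhibition below 50%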). The conditions noted are these: HEK293-TLR3 RL24 IRF3 luciferase reporter, at 10 µM, stronger effect = higher value.

Chain of Alpha-2C adrenergic receptor (Homo sapiens) (P18825 whole entry, looked up): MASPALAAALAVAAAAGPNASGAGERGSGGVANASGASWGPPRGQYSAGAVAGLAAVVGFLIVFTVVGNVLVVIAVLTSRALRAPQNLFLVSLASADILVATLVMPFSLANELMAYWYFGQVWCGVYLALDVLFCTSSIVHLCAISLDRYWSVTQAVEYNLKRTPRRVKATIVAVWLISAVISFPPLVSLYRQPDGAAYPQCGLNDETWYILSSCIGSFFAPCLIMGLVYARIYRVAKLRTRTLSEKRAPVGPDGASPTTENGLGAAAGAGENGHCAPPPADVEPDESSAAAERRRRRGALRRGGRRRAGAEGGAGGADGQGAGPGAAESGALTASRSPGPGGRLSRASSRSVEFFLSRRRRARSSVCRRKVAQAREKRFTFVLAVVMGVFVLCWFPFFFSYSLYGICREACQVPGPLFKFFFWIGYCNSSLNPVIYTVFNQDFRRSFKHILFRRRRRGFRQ
Chain of Voltage-gated potassium channel subunit beta-2 (Rattus norvegicus) (P62483 whole entry, looked up): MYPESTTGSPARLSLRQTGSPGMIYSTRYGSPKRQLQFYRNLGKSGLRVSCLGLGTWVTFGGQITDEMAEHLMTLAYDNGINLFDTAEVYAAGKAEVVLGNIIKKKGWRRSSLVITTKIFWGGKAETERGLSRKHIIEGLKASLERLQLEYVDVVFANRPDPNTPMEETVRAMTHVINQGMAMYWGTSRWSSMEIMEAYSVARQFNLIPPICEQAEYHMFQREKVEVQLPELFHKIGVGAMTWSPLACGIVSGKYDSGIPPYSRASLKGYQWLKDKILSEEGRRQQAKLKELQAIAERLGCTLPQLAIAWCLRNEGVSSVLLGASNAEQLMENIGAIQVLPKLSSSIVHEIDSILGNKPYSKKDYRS

For `O=C1c2ccccc2C(=O)N1CCN1CCCCC1`, the cell count in assay [1] was found to be 528. Further, the inhibition in assay [1] was 0.3% (inactive); in assay [3], -58.5% (inactive); in assay [7], -8.79% (inactive); in assay [8], -2.11% (inactive). Further, in assay [2], the inhibition of aggregation was -9.5% (inactive). Moreover, the values for the nuclei count in assay [2] and in assay [3] were 113% and 117%, respectively. Moreover, the fluorescence slope in assay [4] was -0.327 (inactive). The NADPH fluorescence slope in assay [5] was -5e-05 (inactive). In addition, the slope in assay [6] is 0.00644 (inactive).
Take `Nc1cccc2c1C(=O)N(c1ccccc1)C2=O`: the cell count in assay [1] was determined as 560. The inhibition was 1.8% (inactive) in assay [1], 13.9% (inactive) in assay [3], -20.4% (inactive) in assay [7] and -40.4% (inactive) in assay [8]. Besides, in assay [2], the inhibition of aggregation was -6% (inactive). For the same compound, the nuclei count in assay [2] stood at 87.9%; in assay [3] it was 107%. Also, the fluorescence slope in assay [4] is -0.0636 (active). In addition, in assay [5], the NADPH fluorescence slope is -2.2e-06 (inactive). Moreover, the slope in assay [6] was 0.00303 (inactive).
In the case of `CCn1c(C(Cc2ccccc2)NC(=O)COC)nc2ccccc21` (centres undefined), the cell count in assay [1] turned out to be 471. In addition, the inhibition in assay [1] was 13.9% (inactive); in assay [3] it was 14.1% (inactive); in assay [7], 11% (inactive); in assay [8], 31.9% (inactive). Also, in assay [2], the inhibition of aggregation is 5.5% (inactive). In addition, the figures for the nuclei count in assay [2] and in assay [3] were 124% and 110%, respectively. Besides, the fluorescence slope in assay [4] was -0.536 (inactive). Also, the NADPH fluorescence slope in assay [5] was -6.3e-05 (inactive). Further, the slope in assay [6] was 0.00652 (inactive).
`CC1CCCN(S(=O)(=O)c2ccc(C(=O)Nc3nnc(-c4ccccc4Cl)o3)cc2)C1` (centres undefined): the cell count in assay [1] turned out to be 687. Moreover, the inhibition is -2.8% (inactive) in assay [1], -16.5% (inactive) in assay [3], 22.7% (inactive) in assay [7] and 25.9% (inactive) in assay [8]. For the same compound, in assay [2], the inhibition of aggregation was 10.5% (inactive). In addition, the nuclei count amounted to 111% in assay [2] and 110% in assay [3]. The fluorescence slope in assay [4] is -0.468 (inactive). Further, the NADPH fluorescence slope in assay [5] was -2.3e-05 (inactive). Besides, the slope in assay [6] was 0.0065 (inactive).
With `CCOC(=O)N1CCC(N2C(=O)c3ccccc3C2Nc2cccnc2)CC1` (centres undefined), the cell count in assay [1] came to 592. Moreover, the inhibition in assay [1] was -4.5% (inactive); in assay [3], -11.7% (inactive); in assay [7], 7.61% (inactive); in assay [8], -4.54% (inactive). In assay [2], the inhibition of aggregation was -28.1% (inactive). The nuclei count was found to be 100% in assay [2] and 117% in assay [3]. In addition, in assay [4], the fluorescence slope was -0.6 (inactive). Further, the NADPH fluorescence slope in assay [5] is 4.7e-06 (inactive). The slope in assay [6] was 0.00694 (inactive).
Consider `CCn1c(-c2cc(Br)ccc2O)n[nH]c1=S`, for which the cell count in assay [1] was found to be 623. In addition, the inhibition in assay [1] was -3.8% (inactive); in assay [3], -27.4% (inactive); in assay [7], 8.59% (inactive); in assay [8], 9.74% (inactive). Moreover, in assay [2], the inhibition of aggregation is -0.9% (inactive). Further, the nuclei count in assay [2] came to 112%; in assay [3], 83.3%. Moreover, the fluorescence slope in assay [4] is -0.59 (inactive). Further, the NADPH fluorescence slope in assay [5] is -3.5e-05 (inactive). Further, the slope in assay [6] was 0.00762 (inactive).
With `COc1ccc(S(=O)(=O)Nc2cccc(C)n2)c2ccccc12`, the cell count in assay [1] was 713. For the same compound, the inhibition in assay [1] was 6.1% (inactive); in assay [3] it was 41.3% (inactive); in assay [7], -6.27% (inactive); in assay [8] it was 0.733% (inactive). Moreover, the inhibition of aggregation in assay [2] is -1.6% (inactive). For the same compound, the nuclei count amounted to 76.3% in assay [2] and 92.3% in assay [3]. In addition, the fluorescence slope in assay [4] was -0.528 (inactive). For the same compound, in assay [5], the NADPH fluorescence slope was 2.4e-05 (inactive). For the same compound, in assay [6], the slope was 0.00605 (inactive).
In the case of `Cc1ccc(C2CC(c3ccc(C)cc3)n3nc(N)nc3N2)cc1` (centres undefined), the cell count in assay [1] stood at 871. Besides, the inhibition is 2.8% (inactive) in assay [1], -71.7% (inactive) in assay [3], -11.6% (inactive) in assay [7] and 0.814% (inactive) in assay [8]. Further, the inhibition of aggregation in assay [2] is 15.1% (inactive). For the same compound, the results for the nuclei count in assay [2] and in assay [3] were 95.1% and 116%, respectively. For the same compound, the fluorescence slope in assay [4] was -0.613 (inactive). The NADPH fluorescence slope in assay [5] is -1.7e-05 (inactive). The slope in assay [6] was 0.00808 (inactive).
For `COCCNC(=O)c1ccc(CS(=O)(=O)c2c(Cl)cccc2Cl)o1`, the cell count in assay [1] stood at 462. Moreover, the inhibition is -6.8% (inactive) in assay [1], -46.3% (inactive) in assay [3], -1.52% (inactive) in assay [7] and 24.5% (inactive) in assay [8]. Moreover, the inhibition of aggregation in assay [2] is 22.9% (inactive). Moreover, the nuclei count is 103% in assay [2] and 112% in assay [3]. In assay [4], the fluorescence slope was -0.428 (inactive). Besides, the NADPH fluorescence slope in assay [5] was 2.4e-05 (inactive). In addition, in assay [6], the slope is 0.00478 (inactive).
Consider `COc1ccccc1CC(=O)Nc1ccc(OC)c(OC)c1`, for which the cell count in assay [1] turned out to be 330. Also, the inhibition was -8.4% (inactive) in assay [1], -157% (inactive) in assay [3], 14.5% (inactive) in assay [7] and 21.7% (inactive) in assay [8]. The inhibition of aggregation in assay [2] is 17.1% (inactive). Moreover, the nuclei count was found to be 102% in assay [2] and 118% in assay [3]. In addition, the fluorescence slope in assay [4] is -0.466 (inactive). Moreover, in assay [5], the NADPH fluorescence slope is -5.5e-05 (inactive). Further, the slope in assay [6] was 0.00704 (inactive).
Turning to `CC(=O)Nc1cc(NC(C)=O)cc(C(=O)OCC(=O)N2CC(C)OC(C)C2)c1` (centres undefined), in assay [1], the cell count was 492. Moreover, the inhibition is -3.9% (inactive) in assay [1], 6.9% (inactive) in assay [3], 6% (inactive) in assay [7] and 8.11% (inactive) in assay [8]. In addition, the inhibition of aggregation in assay [2] is 22.1% (inactive). For the same compound, the nuclei count in assay [2] is 104%; in assay [3], 109%. Also, in assay [4], the fluorescence slope is -0.299 (inactive). Further, in assay [5], the NADPH fluorescence slope was -4.8e-05 (inactive). In assay [6], the slope is 0.00487 (inactive).
As to `CCOC(=O)c1c(COC(=O)c2ccco2)nc2ccccc2[n+]1[O-]`, the cell count in assay [1] stood at 570. Besides, the inhibition in assay [1] was 8.9% (inactive); in assay [3], -31.9% (inactive); in assay [7] it was 17.9% (inactive); in assay [8] it was 15.1% (inactive). Besides, the inhibition of aggregation in assay [2] is 8.4% (inactive). For the same compound, the nuclei count in assay [2] was found to be 107%; in assay [3], 120%. The fluorescence slope in assay [4] is -0.392 (inactive). Also, in assay [5], the NADPH fluorescence slope is -4.6e-05 (inactive). For the same compound, the slope in assay [6] is 0.00397 (inactive).
For `CCC(=O)c1cc(F)c(N2CCN(C(=O)c3ccco3)CC2)cc1C`, the cell count in assay [1] turned out to be 611. Further, the inhibition in assay [1] was -1.3% (inactive); in assay [3], -10.1% (inactive); in assay [7] it was 1.51% (inactive); in assay [8], -21.1% (inactive). In addition, the inhibition of aggregation in assay [2] is -12.2% (inactive). Moreover, the nuclei count in assay [2] worked out at 128%; in assay [3], 104%. The fluorescence slope in assay [4] was -0.519 (inactive). In addition, in assay [5], the NADPH fluorescence slope was -4.1e-05 (inactive). In assay [6], the slope was 0.00579 (inactive).
For `CC(=O)NCc1ccc(C(=O)CSc2nnc(-c3ccncc3)n2Cc2ccccc2)o1`, the cell count in assay [1] was 461. Also, the inhibition in assay [1] is -1.1% (inactive); in assay [3], -25.7% (inactive); in assay [7], 12.6% (inactive); in assay [8], 20.5% (inactive). In assay [2], the inhibition of aggregation is 16.2% (inactive). In addition, the results for the nuclei count in assay [2] and in assay [3] were 96% and 127%, respectively. The fluorescence slope in assay [4] is -0.59 (inactive). Also, the NADPH fluorescence slope in assay [5] was -5.8e-05 (inactive). In addition, the slope in assay [6] was 0.00604 (inactive).
